HIF-2a block: HIF-2a inhibition | 786-0 RCC cells HIF-2a reporter, luciferase luminescence, overnight | inhibition, % at 18.8 µM | 0.72% of 360,000 active;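 active = inhibition of the luminescence signal of 40% or more relative to plate controls, in a single-dose primary screen at 18.75 µM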
Shn3 3UTR inh: inhibitors of Schnurri-3 3'UTR reporter in osteoblasts. Clone20 osteoblast Shn3 3'UTR firefly luciferase, 24 h. AID 588674. 0.52% of 360,000 active. inhibition, % at 12.5 µM;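 active = mean inhibition of at least 75% with every replicate also reaching 75%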;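 also: 0% = median of neutral control wells and 100% = pilot-screen positive control compound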
KKLEB cytotox: counter-screen for CF NF-kB inhibitors: cytotoxicity; KKLEB CF airway cells viability, ATPlite luminescence, overnight; hits give low values; cells stimulated with P. aeruginosa culture filtrate; activity change (cytotoxicity), % at 5 µM; 0.36% of 360,000 active; AID 602141;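 active = corrected activity change at or below -50% at 5 µM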
Peg3 promoter: reduces Peg3 promoter-driven luciferase expression in HeLa; HeLa PEG-Prom luciferase reporter, luminescence, overnight; inhibition, % at 20 µM; 1.7% of 360,000 active; AID 588405;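 active = inhibition of at least 50% at 20 µM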
CF NFkB inh: inhibitors of cystic fibrosis induced NF-kB. 0.86% of 360,000 active. KKLEB NF-kB-GFP reporter, PAF-induced, GFP fluorescence overnight. inhibition, % at 5 µM. AID 588850;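 active = at least 50% inhibition at 5 µM, scaled per plate between neutral and stimulator controls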;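 also: PAF is a Pseudomonas aeruginosa culture filtrate used as stimulus; plate controls were PAF-stimulated DMSO wells for no effect and unstimulated DMSO wells for full effect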
CF NFkB conf: confirmation of cystic fibrosis induced NF-kB inhibitors; shares compounds with CF NFkB inh; KKLEB CF airway cells, PAF-induced NF-kB-GFP fluorescence, overnight; inhibition, % at 5 µM; 64% of 1,300 active; in the data active = inhibition above about 40%;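 also: stimulus PAF is a Pseudomonas aeruginosa filtrate and not platelet activating factor; plate controls were DMSO wells with stimulus for no effect and unstimulated DMSO wells for full effect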
Mdm2-MdmX confirm: confirmation of inhibitors of human Mdm2/MdmX interaction, set 2; shares compounds with HIF-2a block; SaOS-2 split-luciferase Mdm2/MdmX complementation, luminescence; inhibition, % at 8 µM; 99% of 740 active; AID 504601;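 active = mean inhibition of the luminescence signal across two replicates at or above 26 percent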
Target sequence (O15151 whole entry, looked up): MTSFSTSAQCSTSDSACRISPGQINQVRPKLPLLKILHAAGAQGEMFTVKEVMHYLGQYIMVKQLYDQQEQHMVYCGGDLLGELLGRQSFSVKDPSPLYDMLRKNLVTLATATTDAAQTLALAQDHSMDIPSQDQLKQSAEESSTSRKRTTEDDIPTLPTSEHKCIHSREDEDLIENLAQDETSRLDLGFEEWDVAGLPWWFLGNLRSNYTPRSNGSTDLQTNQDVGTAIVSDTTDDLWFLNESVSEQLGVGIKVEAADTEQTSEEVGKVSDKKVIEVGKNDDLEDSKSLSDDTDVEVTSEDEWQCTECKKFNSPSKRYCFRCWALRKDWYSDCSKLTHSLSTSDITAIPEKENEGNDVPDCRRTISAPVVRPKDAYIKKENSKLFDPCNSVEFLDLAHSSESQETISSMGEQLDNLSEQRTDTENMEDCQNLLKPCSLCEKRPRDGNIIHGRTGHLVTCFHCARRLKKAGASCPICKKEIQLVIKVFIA
Target sequence (Q00987 whole entry, looked up): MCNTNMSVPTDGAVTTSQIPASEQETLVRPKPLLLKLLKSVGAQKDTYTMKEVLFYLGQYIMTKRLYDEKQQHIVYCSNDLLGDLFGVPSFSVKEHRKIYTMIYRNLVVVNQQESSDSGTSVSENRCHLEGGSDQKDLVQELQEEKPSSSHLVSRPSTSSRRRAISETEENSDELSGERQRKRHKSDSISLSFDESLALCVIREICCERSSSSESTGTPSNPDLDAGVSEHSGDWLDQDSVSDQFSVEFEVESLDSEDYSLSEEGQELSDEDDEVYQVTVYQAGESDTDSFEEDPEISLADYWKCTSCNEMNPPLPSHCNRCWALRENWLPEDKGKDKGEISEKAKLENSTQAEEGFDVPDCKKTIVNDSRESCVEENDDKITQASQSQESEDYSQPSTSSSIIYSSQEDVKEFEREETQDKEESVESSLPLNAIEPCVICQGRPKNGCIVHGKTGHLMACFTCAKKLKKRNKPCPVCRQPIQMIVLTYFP
HIF-2a conf: HIF-2a inhibition, single concentration confirmation. shares compounds with HIF-2a block. 786-0 RCC cells, HIF-2a luciferase reporter luminescence, overnight. inhibition, % at 18.8 µM. 56% of 1,800 active. AID 651580;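 active = mean inhibition across four replicates of at least 40 percent at the single tested concentration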
HIF-1a cs: counter-screen for HIF-2a inhibitors: HIF-1a inhibition in MiaPaCa-2 cells. MiaPaCa-2 HIF-1a luciferase reporter, desferoxamine, overnight. 72% of 1,800 active. inhibition, % at 18.8 µM. shares compounds with HIF-2a block;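 active = mean inhibition of the reporter signal across four replicates at the single tested dose of 50% or more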
* = called active by the depositor; ? = inconclusive; / = no result given. Only some compounds are listed: those with a hit (about 2.6% of all), similar ones and a draw of the others.

SMILES	HIF-2a block	Shn3 3UTR inh	KKLEB cytotox	Peg3 promoter	CF NFkB inh	CF NFkB conf	HIF-2a conf	HIF-1a cs	others
NC(=O)c1cccc2c1-c1ccccc1/C2=N/NC(N)=S	9.8	-2.0	7.7	20.4	-42.7	/	/	/
Cc1ccc2nc(N(CCCN(C)C)C(=O)CS(=O)(=O)c3ccccc3)sc2c1	-5.2	22.9	-1.1	-60.4	35.4	/	/	/
O=C(Nc1c(Cl)ccc2nsnc12)c1ccc([N+](=O)[O-])o1	60.4*	75.8	-20.4	89.7*	86.8*	-5.7	28.5	99.9*
O=C(CCl)N(Cc1cc(=O)[nH]c2ccccc12)c1ccccc1	47.1*	3.3	-34.3	84.6*	69.2*	73.9*	69.8*	103.9*	Mdm2-MdmX confirm=101.5*
O=C(CC(Nc1ccccc1)C(=O)O)c1ccccc1 (stereo unspecified)	-222.3	-108.2	-1.6	-202.4	-4.2	/	/	/
C=C(C)[C@@H]1C2=CC(C(=O)OC)=C(C[C@H](C(=C)C)[C@H]3O[C@H]3C3=C[C@H]1OC3=O)O2	87.8*	98.1*	-37.0	103.0*	68.8*	-15.4	89.1*	106.4*
CN(C(=O)/C=C/c1cnc2ccccc2c1)C1CCCCC1	-70.3	-37.7	-0.6	-146.3	-11.3	/	/	/
Cc1cc(C)cc(NS(=O)(=O)c2ccc(-c3cnc(C4CC4)o3)cc2)c1	39.5*	74.2	-31.1	13.0	64.0*	81.5*	24.9	60.4*
CC(C)C[C@H](NC(=O)OC(C)(C)C)c1nnc(SCc2ccccc2)o1	15.7	4.3	15.7	15.0	-4.1	/	/	/
COc1ccc(NS(=O)(=O)c2cccc(C(=O)NNC(=O)CNC(=O)c3ccc(C)cc3)c2)cc1	5.4	-6.9	10.0	6.3	4.7	/	/	/
O=C(NC1CCCCC1)c1n[nH]c2c1CCCCC2	44.4*	47.9	-32.9	55.6*	4.2	/	74.7*	74.2*
Cc1c([N+](=O)[O-])c(C(=O)NC2CCCC2)nn1C	17.1	-12.4	-9.0	22.4	1.9	/	/	/
COc1ccc(/C=N/n2c(=O)[nH]c3c([nH]c4ccc(C)cc43)c2=O)cc1CN1CCOCC1	-3.9	10.5	-6.8	13.6	-2.8	/	/	/
COc1cc(O)c(CCC(=O)c2cc(OC)c(OC)c(OC)c2)c(OC)c1	10.6	3.2	7.8	19.6	10.8	/	/	/
CN1CCN2c3ccccc3CC(C#N)(C#N)C2C1 (stereo unspecified)	2.1	-0.1	-15.5	-9.1	-0.2	/	/	/
CC(C)[C@H](NC(=O)OC(C)(C)C)c1nnc(S(=O)(=O)Cc2c(F)cccc2Cl)o1	40.5*	94.7*	-1.9	104.5*	83.2*	43.1*	33.9	7.7
CCOc1ccccc1NC(=O)c1nc(S(=O)(=O)Cc2ccccc2)ncc1Cl	90.3*	96.3*	-30.6	99.1*	79.9*	94.4*	98.6*	104.1*
O=C(c1ccc(S(=O)(=O)c2cccc(Cl)c2)c([N+](=O)[O-])c1)N1CCN(c2ccccn2)CC1	40.2*	68.8	-45.0	52.6*	86.1*	-74.3	25.1	85.0*	Mdm2-MdmX confirm=95.7*
CC(=O)OC1CCC2(C)C(CCC3C4CC=C(C(C)=O)C4(C)OC(=O)CC32)C1 (stereo unspecified)	65.6*	?	-14.3	111.2*	95.7*	101.0*	62.2*	105.0*
COc1cc(/C=C2/CCc3ccccc3C2=O)cc(OC)c1OC	-27.4	0.8	-2.9	6.3	2.7	/	/	/
CC(=O)Oc1ccccc1C(=O)C=Cc1cccc([N+](=O)[O-])c1	89.1*	55.6	-41.0	99.4*	80.0*	-59.9	93.5*	102.5*
CC(C)C(=O)N1CCN(c2ccc(NC(=O)c3ccc([N+](=O)[O-])o3)cc2Cl)CC1	91.1*	96.2*	-12.1	108.8*	69.3*	24.3	80.1*	99.3*
CCOc1cc(/C=C2\COc3ccccc3C2=O)cc(Br)c1OCC(=O)N(C)C	90.7*	75.3	-32.1	104.7*	97.8*	-195.8	60.5*	105.3*
Cc1oc(=O)c(NC(=O)c2ccccc2)cc1C(=O)c1ccccc1	-261.9	-64.7	-10.4	-255.3	-2.2	/	/	/

High-throughput results (PubChem BioAssay)
